CHX counter – Cycloheximide Counterscreen for Small Molecule Inhibitors of Shiga Toxin; cell reporter, cycloheximide protein synthesis inhibition counterscreen; max response, %; actives 12% (n = 300,000); in the data active = max response mostly above about 13%, no sharp cut-off; inactive = mostly below about 14%; note: read at 38.3 µM for the half of the compounds with a filed dose; 0% is about no effect
Giardia FBPA inh – qHTS Assay for Inhibitors of Fructose-1,6-bisphosphate Aldolase from Giardia Lamblia; purified Giardia FBPA; Potency, µM (top dose mostly 59.6 µM), without a hit: top-dose activity, negative = inhibition, most hits filed as inhibitors; A8B2U2; actives 0.71% (n = 290,000); note: potency is the fitted concentration of half-maximal effect; % is set by controls: 0 for no effect and ±100 for the full control effect; nearly all actives have a fitted effect of over 55% in size
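40 nM FBPA preincubated 10 min at RT with compound (up to 57.5 uM final), then substrate plus GAPDH/TPI/NAD/arsenate coupling and diaphorase/resazurin added. Fluorescence read after 20 min at RT, 525/598 nm.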
NS1 function inh – qHTS Assay for Inhibitors of Influenza NS1 Protein Function; Potency, µM (doses to about 46.1 µM), without a hit: top-dose activity, positive = more growth; actives 0.4% (n = 270,000); calls by dose curve; note: potency is the fitted concentration of half-maximal effect; actives are rising curves; nearly all actives have a fitted effect of over 50% in size
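A cell-based growth assay was used: compounds that relieve NS1-induced slow growth of budding yeast raise OD600. Assay medium was yeast nitrogen base with ammonium sulphate and -URA supplement, pH 6.0, with 2% galactose.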
Shiga toxin inh – A qHTS for Small Molecule Inhibitors of Shiga Toxin; actives 9.2% (n = 290,000); Vero cells, Shiga toxin protein synthesis inhibition reporter; AID 2315, 2010; inhibition, % at 38.7 µM; in the data active = inhibition mostly above about 28%, no sharp cut-off; inactive = mostly below about 43%; note: 0% is about no effect
LmPK inh – qHTS Assay for Inhibitors of Leishmania Mexicana Pyruvate Kinase (LmPK); purified LmPK, Kinase-Glo ATP luminescence, 1 h; actives 0.37% (n = 290,000); Q27686; Potency, µM (doses to about 57.5 µM), without a hit: at the top dose activity change, negative = inhibition, most hits filed as inhibitors; note: potency is the fitted concentration of half-maximal effect; % is set by controls: 0 for no effect and ±100 for the full control effect
Target sequence (Q27686 whole entry, looked up): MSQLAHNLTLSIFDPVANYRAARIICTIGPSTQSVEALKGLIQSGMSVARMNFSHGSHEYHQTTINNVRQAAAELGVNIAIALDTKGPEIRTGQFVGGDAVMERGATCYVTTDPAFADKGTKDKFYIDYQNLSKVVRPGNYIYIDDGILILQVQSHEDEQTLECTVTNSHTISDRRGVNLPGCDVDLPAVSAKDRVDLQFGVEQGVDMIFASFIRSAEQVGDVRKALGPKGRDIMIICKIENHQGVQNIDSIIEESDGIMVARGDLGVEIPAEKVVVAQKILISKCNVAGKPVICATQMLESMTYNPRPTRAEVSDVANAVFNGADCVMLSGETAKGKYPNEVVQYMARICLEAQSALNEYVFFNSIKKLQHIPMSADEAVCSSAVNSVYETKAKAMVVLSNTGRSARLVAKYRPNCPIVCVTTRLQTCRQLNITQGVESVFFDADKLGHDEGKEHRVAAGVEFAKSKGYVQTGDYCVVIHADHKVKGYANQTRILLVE
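ATP generated from ADP (0.1 mM) and PEP (0.5 mM) by 0.1 nM LmPK over 1 h at room temperature (pH 7.2 imidazole buffer) was detected by coupled luciferase luminescence. Values were normalized to uninhibited and no-enzyme wells.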
An asterisk follows results filed as active; ? = inconclusive; . = not tested or not shown; + = active, no number; [ ] = remark or other dose. In the library only some 14% were active in any assay of this set; here they are far more common. Unless noted, calls come from the whole dose curve; as a rule, active = well fitted curve in the direction sought with a large enough effect; inconclusive = small, poorly fitted or top-dose-only effect, or another doubt; inactive = no such curve, though single readings can be large; an effect the other way counts as inactive or inconclusive.

SMILES	CHX counter	Giardia FBPA inh	NS1 function inh	Shiga toxin inh	LmPK inh
Cc1cc(Br)ccc1NC(=O)CN(C)C(=O)Cn1c(=O)cnc2ccccc21	-3	.	-11%	-2	6%
COc1ccccc1CCn1c(=O)c(CCc2ccccc2)nc2cncnc21	.	2%	.	.	.
Cc1ccc(NC(=O)C2CC3CCC2C3)c(Br)c1 (stereo unspecified)	33*	7%	-1%	83*	-1%
COCO[C@H]([C@@H](C)C=C(Br)Br)[C@@H](C)COCc1ccc(OC)cc1	13	1%	.	8	.
CCOC(=O)c1ccc(Nc2cc(C)nc(N3CCOCC3)n2)cc1	-7	-1%	-61%	-22	4%
COc1ccc(/C=C2\SC(=S)N(CCC(=O)Nc3cccc(O)c3)C2=O)cc1OC	1	11%	1%	15	0%
COc1cc(/C=N/N2C(=O)CSC2=S)ccc1O	9	-24%	5%	-8	-2%
Cc1ccc2nc(-c3ccncc3)[nH]c2c1	47*	-1%	-18%	83*	-17%
COc1cc(/C=C(\C#N)c2nc3ccccc3[nH]2)cc(Br)c1OCc1ccc(F)cc1	11	-3%	17%	-6	3%
COc1ccc(C(=O)NCC(=O)OCc2csc(-c3ccccc3)n2)cc1	11	4%	-15%	-49	-2%
Clc1ccc(-n2ncc3c(NCCCn4ccnc4)ncnc32)cc1	21*	-1%	-10%	35*	5%
O=Nc1ccc(O)c2ncccc12	56*	?	4%	44*	5%
Cc1cc(N/N=C/c2ccc(O)cc2O)nc(-n2nc(C)cc2C)n1	0	2%	23%	5	1%
Nc1cc(=O)[nH]c(SCC(=O)N2N=C(c3ccc4ccccc4c3)CC2c2ccccc2)n1 (stereo unspecified)	-2	-6%	-12%	-5	6%
Cc1ccc(C(=O)N/N=C\c2cc3c(cc2Br)OCO3)s1	-1	2%	0%	15	2%
CS(=O)(=O)N1N=C(c2ccco2)CC1c1ccccc1 (stereo unspecified)	-2	1%	1%	-2	3%
COc1ccc2[nH]cc(C=O)c2c1	2	.	-4%	18	-1%
Cc1ccc(OCC(=O)NCCCNC(=O)c2cccnc2)cc1	-4	-3%	4%	-2	5%
Cc1ccc(N=Cc2c(O)[nH]c3ccccc23)c([N+](=O)[O-])c1	22*	5%	.	64*	-16%
C=CC[C@@H]1C=C[C@@H](O/N=C(/C)CCC(=O)OC[C@@H]2O[C@H](c3ccccc3)C=C[C@@H]2Oc2ccc(OC)cc2)[C@@H](CO)O1	.	2%[12.9 µM]	.	.	.
CCCN(CCC)C(=O)C1CCN(c2ccc(S(=O)(=O)N3CCOCC3)cc2[N+](=O)[O-])CC1	2	.	-2%	-6	9%
C[C@H](NS(=O)(=O)c1ccccc1)C(=O)OCC(=O)NC(=O)Nc1ccc2c(c1)OCCO2	74*	-8%	1%	86*	1%
COc1ccc(-n2nc(C(=O)NCC(=O)N3CCCC(C)C3)c3ccccc3c2=O)cc1Cl (stereo unspecified)	17*	6%	23%	36*	3%
O=C(Nc1ccncc1)c1ccc(NS(=O)(=O)c2ccc3[nH]c(=O)[nH]c3c2)cc1	-2	.	-3%	-14	-8%
N#C/C(=C/c1ccc(O)c([N+](=O)[O-])c1)C(=O)Nc1ccccc1	27*	-22%	.	51*	3%
SMILES	CHX counter	Giardia FBPA inh	NS1 function inh	Shiga toxin inh	LmPK inh
COCc1ccc(O)c2ncccc12	26*	12%	-141%	-8	4%
O=C(/C=C/c1c[nH]c2ccccc12)c1ccccc1	69*	-12%	-34%	115*	3%
COc1ccc(C(C[N+](=O)[O-])c2c(-c3ccccc3)cc3ccccn23)cc1 (stereo unspecified)	40*	-5%	26%	30	-2%
Oc1ccccc1-c1cc(-c2ccc3c(c2)OCCO3)n[nH]1	32*	-2%	-33%	47	?
N#Cc1c(-c2ccccc2)nc(SCc2cccc(Cl)c2)[nH]c1=O	3	10%	3%	-5	1%
CS(=O)(=O)N1N=C(c2ccco2)CC1c1ccc(Cl)cc1 (stereo unspecified)	30*	-8%	21%	18	1%
COCCNC(=O)CSc1nc(-c2ccccc2)cs1	25*	7%	-5%	45*	-3%
Cc1ccc(-n2cc(CNCCc3ncc(C)[nH]3)c(-c3ccc(F)cc3)n2)cc1	14*	0%	1%	7	3%
Fc1ccc(Cn2c(SCc3ccc(F)c(F)c3)nnc2C(F)(F)F)cc1	14*	1%	-58%	45*	-2%
O=C(Cn1cc(C(=O)COc2ccccc2)c2ccccc21)NCc1ccco1	25*	-2%	?	52*	2%
Oc1ccc2oc3c(c2c1/C=N/n1cnnc1)CCCC3	17	-11%	-2%	26	0%
Cc1cnc(C(=O)Nc2nnc(C(C)C)s2)cn1	41*	10%	9%	71*	-2%
Cc1ccccc1Nc1c(-c2ccc(N3CCOCC3)cc2)nc2cnccn12	25*	-2%	5%	73	6%
COc1cc(/C=C(/C#N)c2nc3ccccc3[nH]2)ccc1OC(=O)c1ccco1	28*	-2%	7%	82*	-9%
CCCCC[C@H](O)/C=C/C=C\C/C=C\C=C\[C@@H](O)CCCC(=O)O	.	5%	.	.	.
COC(=O)c1cccc(NC(=O)c2onc3c2CCCC3)c1	99*	-1%	-19%	+	?
COc1ccc(-n2ccn(CC(=O)Nc3ccccc3OC)c(=O)c2=O)cc1	-6	6%	7%	8	4%
CCOC(=O)c1sc2nc(C)cc(C)c2c1N	50*	14%	5%	78*	3%
Cc1nn(C)c(C)c1S(=O)(=O)N1CCC(C(=O)Nc2ccc3c(c2)OCCO3)CC1	30	-2%	-10%	81*	7%
O=C(c1ccccc1)N1N=C(C(F)(F)F)CC1(O)c1ccc(F)cc1 (stereo unspecified)	25*	5%	18%	59*	4%
Cc1cc(-c2nnc(CCC(=O)NC(C)c3cccc4ccccc34)o2)no1 (stereo unspecified)	6	4%	1%	15	3%
O=P(O)(Cc1ccccc1)Cc1ccccc1	-1	-14%	12%	.	10%
O=C(NCCCN1CCCC1=O)c1ccc(OCc2ccccc2)cc1	28*	1%	1%	45	-10%
COc1ccc(S(=O)(=O)N(CC(=O)NC2CCCCC2)c2ccc(F)cc2)cc1	-1	.	-9%	9	-4%
CCOC(=O)c1cnc(SCC(=O)N2CCN(C(=O)c3ccco3)CC2)nc1N	-2	1%	-4%	-8	0%
Cc1ccc(NC(=O)c2sc3nc(C)cc(C)c3c2N)cc1	51*	-6%	-6%	125*	1%
c1ccc2nc(OCCN3CC3)ccc2c1	0	1%	7%	11	4%
O=C1CN(C(=O)OCc2ccccc2)c2ccccc2N1	26*	-3%	-18%	69	3%
CCc1ccc2nc(N3CCC(C(=O)N4CCC5(CC4)OCCO5)CC3)sc2c1	58*	7%	.	131*	2%

Source: PubChem
